Here are results for one sequence from paper PMC7862700, “An all-to-all approach to the identification of sequence-specific readers for epigenetic DNA modifications on cytosine”.

Holding throughout (assay): DAPPL (digital affinity profiling via proximity ligation, sequencing); 10 mM Tris-HCl pH 7.5, 50 mM NaCl, 1 mM DTT, 4% glycerol, room temperature, 30 min; GST-TFs on glutathione beads, 16-mer random dsDNA library, 0.1% formaldehyde crosslink after washing; high values mean tight binding
The target in one test is T1, FLI1 (Homo sapiens, UniProt Q01543 1-452).
T1 sequence: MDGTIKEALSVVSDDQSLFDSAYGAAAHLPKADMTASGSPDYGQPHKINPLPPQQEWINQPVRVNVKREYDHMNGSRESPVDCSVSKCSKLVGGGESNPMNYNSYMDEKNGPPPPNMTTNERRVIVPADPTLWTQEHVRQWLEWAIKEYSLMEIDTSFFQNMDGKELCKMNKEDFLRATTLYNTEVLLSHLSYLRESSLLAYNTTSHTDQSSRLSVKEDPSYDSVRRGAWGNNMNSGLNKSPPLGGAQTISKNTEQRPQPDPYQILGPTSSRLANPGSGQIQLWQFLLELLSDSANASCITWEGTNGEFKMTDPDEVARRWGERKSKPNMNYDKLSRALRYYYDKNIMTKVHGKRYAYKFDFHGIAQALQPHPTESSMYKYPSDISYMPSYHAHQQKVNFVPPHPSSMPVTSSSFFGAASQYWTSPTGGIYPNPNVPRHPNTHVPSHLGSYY
Particulars: protein: recombinant; tags: N-terminal GST; dsDNA, one strand shown. An outline of the steps:
(§1)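 Yeast served to express human transcription factors as GST fusions, which were then captured on glutathione beads and labelled with DNA barcodes. Pooled with a tag-only sample, they were incubated with 200 nmole of a 16-mer random double-stranded DNA library for 30 min at room temperature in Tris/NaCl/DTT/glycerol buffer, washed, crosslinked with 0.1% formaldehyde, ligated by proximity, amplified by PCR and sequenced. Dividing each hexamer's read frequency for a factor by its frequency for the tag-only sample gives the binding signal.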

A further test addresses T2, ELK1 (Homo sapiens, UniProt P19419 1-428).
T2 sequence: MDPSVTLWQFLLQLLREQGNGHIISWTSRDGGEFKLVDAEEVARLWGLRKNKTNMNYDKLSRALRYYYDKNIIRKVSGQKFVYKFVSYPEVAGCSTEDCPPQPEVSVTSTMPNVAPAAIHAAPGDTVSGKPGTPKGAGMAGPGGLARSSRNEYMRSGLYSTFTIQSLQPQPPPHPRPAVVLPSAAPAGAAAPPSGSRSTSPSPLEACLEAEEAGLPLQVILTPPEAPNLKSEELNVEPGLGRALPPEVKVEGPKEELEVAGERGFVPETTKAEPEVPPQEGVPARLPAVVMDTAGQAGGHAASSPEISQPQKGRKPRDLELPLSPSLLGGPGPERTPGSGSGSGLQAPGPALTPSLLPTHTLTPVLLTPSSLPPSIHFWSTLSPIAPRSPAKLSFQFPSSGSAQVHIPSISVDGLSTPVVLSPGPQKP
The conditions noted are these: protein: recombinant; tags: N-terminal GST; dsDNA, one strand shown. An outline of the steps: as §1

The target in the next test is T3, GABPA (Homo sapiens, UniProt Q06546 1-454).
T3 sequence: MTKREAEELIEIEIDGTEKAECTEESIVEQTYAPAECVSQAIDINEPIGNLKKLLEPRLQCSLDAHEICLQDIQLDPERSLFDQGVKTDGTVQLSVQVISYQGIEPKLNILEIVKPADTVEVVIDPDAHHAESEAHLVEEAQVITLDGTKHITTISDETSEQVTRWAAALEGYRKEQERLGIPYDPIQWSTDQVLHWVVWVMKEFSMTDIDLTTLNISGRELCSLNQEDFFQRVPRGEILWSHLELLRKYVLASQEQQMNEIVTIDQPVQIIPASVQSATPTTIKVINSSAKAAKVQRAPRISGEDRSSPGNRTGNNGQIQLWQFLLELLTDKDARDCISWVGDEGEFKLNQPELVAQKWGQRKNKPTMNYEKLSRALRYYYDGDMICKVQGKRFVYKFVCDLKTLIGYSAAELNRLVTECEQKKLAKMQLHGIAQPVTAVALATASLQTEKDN
The conditions noted are these: protein: recombinant; tags: N-terminal GST; dsDNA, one strand shown. The gist of the method: as §1

A further test deals with T4, ERG (Homo sapiens, UniProt P11308 1-479).
T4 sequence: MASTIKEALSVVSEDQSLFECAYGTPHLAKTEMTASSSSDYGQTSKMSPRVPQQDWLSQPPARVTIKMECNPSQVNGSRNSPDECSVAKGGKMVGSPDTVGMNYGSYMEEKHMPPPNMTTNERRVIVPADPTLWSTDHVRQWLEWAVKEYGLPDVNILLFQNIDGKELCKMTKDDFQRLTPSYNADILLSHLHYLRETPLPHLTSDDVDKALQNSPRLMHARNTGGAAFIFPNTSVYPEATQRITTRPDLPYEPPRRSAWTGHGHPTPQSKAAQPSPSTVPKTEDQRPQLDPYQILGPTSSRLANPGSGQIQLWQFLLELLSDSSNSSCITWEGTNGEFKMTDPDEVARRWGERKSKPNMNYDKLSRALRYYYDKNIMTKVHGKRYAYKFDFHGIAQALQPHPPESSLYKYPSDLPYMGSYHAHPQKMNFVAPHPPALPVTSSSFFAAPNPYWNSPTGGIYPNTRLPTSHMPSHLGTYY
Particulars: protein: recombinant; tags: N-terminal GST; dsDNA, one strand shown. The gist of the method: as §1

A further test addresses ELF1 (Homo sapiens, UniProt P32519 1-619). Particulars: protein: recombinant; tags: N-terminal GST; dsDNA, one strand shown. The gist of the method: as §1
The next test has as its target T5, EHF (Homo sapiens, UniProt Q9NZC4 1-300).
T5 sequence: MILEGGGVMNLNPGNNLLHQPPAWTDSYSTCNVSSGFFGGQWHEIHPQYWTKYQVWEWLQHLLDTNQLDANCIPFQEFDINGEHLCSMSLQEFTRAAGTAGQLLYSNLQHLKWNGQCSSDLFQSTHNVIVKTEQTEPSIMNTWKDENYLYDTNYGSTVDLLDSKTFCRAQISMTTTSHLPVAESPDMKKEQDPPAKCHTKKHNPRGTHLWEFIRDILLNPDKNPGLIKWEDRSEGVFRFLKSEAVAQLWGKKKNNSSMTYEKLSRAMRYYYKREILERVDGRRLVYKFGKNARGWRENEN
Particulars: protein: recombinant; tags: N-terminal GST; dsDNA, one strand shown. An outline of the steps: as §1

The target in the next test is SPI1 (Homo sapiens, UniProt P17947 1-270). Particulars: protein: recombinant; tags: N-terminal GST; dsDNA, one strand shown. The gist of the method:
as §1

For a further test, the target named is SPIB (Homo sapiens, UniProt Q01892 1-262). The conditions noted are these: protein: recombinant; tags: N-terminal GST; dsDNA, one strand shown. The gist of the method:
as §1

In a further test the target is T6, ELK3 (Homo sapiens, UniProt P41970 1-407).
T6 sequence: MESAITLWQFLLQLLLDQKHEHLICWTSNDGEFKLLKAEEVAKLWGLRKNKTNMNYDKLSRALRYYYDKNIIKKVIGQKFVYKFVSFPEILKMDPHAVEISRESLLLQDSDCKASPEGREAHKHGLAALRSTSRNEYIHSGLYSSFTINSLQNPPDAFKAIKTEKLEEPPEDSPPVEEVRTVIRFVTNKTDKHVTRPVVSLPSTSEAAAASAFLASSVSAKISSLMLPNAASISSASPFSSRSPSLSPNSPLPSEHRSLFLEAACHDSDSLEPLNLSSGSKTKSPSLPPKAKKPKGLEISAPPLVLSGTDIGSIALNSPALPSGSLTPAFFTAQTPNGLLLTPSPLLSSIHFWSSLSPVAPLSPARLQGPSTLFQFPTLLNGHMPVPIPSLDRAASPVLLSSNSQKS
The conditions noted are these: protein: recombinant; tags: N-terminal GST; dsDNA, one strand shown. The gist of the method:
as §1

The next test has as its target T7, FEV (Homo sapiens, UniProt Q99581 1-238).
T7 sequence: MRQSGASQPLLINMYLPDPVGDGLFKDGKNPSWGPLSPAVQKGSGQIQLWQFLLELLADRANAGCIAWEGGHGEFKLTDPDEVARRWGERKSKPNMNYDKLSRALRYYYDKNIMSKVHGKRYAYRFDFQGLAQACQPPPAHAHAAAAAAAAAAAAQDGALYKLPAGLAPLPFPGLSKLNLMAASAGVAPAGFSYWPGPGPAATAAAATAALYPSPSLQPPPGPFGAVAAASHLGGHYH
The conditions noted are these: protein: recombinant; tags: N-terminal GST; dsDNA, one strand shown. The gist of the method: as §1

The next test concerns the target ETV5 (Homo sapiens, UniProt P41161 1-510). Particulars: protein: recombinant; tags: N-terminal GST; dsDNA, one strand shown. The gist of the method: as §1
The target in another test is HSF1 (Homo sapiens, UniProt Q00613 1-529). The conditions noted are these: protein: recombinant; tags: N-terminal GST; chain copies: 3; dsDNA, one strand shown. The gist of the method: as §1
Another test has as its target T8, SPIC (Homo sapiens, UniProt Q8N5J4 1-248).
T8 sequence: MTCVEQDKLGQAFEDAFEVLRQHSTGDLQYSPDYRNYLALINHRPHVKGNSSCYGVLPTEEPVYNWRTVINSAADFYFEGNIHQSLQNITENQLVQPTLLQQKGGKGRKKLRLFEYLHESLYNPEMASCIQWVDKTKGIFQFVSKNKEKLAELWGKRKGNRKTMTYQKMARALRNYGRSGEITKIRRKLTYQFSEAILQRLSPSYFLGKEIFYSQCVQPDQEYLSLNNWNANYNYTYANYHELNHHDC
Particulars: protein: recombinant; tags: N-terminal GST; dsDNA, one strand shown. An outline of the steps: as §1

In the next test the target is ELF4 (Homo sapiens, UniProt Q99607 1-663). The conditions noted are these: protein: recombinant; tags: N-terminal GST; dsDNA, one strand shown. An outline of the steps:
as §1

The target of another test is T9, ELK4 (Homo sapiens, UniProt P28324-2 1-405).
T9 sequence: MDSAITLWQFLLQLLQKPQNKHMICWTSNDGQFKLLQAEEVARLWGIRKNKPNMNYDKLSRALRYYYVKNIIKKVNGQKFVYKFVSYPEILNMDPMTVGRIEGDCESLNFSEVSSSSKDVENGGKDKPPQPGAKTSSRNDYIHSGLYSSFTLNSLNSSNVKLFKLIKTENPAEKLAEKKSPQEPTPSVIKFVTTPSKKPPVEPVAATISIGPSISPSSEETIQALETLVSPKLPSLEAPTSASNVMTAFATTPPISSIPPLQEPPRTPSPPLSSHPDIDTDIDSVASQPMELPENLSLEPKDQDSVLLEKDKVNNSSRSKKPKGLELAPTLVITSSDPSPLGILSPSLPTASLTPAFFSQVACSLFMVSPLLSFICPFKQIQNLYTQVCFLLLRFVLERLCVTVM
Particulars: protein: recombinant; tags: N-terminal GST; dsDNA, one strand shown. The gist of the method:
as §1

In the next test the target is T10, ELF3 (Homo sapiens, UniProt P78545 1-371).
T10 sequence: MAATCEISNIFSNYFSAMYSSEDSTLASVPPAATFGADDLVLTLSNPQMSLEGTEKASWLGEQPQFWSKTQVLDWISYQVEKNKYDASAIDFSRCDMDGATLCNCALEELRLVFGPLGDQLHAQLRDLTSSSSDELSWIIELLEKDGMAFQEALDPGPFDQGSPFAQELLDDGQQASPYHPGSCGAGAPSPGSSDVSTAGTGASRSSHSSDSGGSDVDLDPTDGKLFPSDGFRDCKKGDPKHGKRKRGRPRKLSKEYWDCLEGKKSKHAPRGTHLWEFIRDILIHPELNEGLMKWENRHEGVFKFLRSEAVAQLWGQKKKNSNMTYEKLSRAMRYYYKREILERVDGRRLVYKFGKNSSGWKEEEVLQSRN
Particulars: protein: recombinant; tags: N-terminal GST; dsDNA, one strand shown. An outline of the steps:
as §1

Another test addresses CRX (Homo sapiens, UniProt O43186 1-299). Particulars: protein: recombinant; tags: N-terminal GST; dsDNA, one strand shown. The gist of the method: as §1
A further test concerns the target ETV1 (Homo sapiens, UniProt P50549 1-477). The conditions noted are these: protein: recombinant; tags: N-terminal GST; dsDNA, one strand shown. The gist of the method: as §1

Chain of HSF1 (Q00613 whole entry): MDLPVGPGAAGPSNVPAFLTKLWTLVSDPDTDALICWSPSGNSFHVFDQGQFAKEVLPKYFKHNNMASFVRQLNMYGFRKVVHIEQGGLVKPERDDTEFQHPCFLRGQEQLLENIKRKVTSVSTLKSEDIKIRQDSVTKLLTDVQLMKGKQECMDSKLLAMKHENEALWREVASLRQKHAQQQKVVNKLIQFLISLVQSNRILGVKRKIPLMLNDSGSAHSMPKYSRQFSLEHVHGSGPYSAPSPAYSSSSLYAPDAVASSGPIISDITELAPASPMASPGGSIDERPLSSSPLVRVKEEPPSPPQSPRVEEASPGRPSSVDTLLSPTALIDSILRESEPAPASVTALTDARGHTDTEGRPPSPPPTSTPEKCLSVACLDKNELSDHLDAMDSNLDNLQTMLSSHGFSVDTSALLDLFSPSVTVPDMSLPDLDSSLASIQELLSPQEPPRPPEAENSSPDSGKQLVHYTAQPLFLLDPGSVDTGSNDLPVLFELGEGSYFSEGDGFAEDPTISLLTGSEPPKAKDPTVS
Chain of SPIB (Q01892 whole entry): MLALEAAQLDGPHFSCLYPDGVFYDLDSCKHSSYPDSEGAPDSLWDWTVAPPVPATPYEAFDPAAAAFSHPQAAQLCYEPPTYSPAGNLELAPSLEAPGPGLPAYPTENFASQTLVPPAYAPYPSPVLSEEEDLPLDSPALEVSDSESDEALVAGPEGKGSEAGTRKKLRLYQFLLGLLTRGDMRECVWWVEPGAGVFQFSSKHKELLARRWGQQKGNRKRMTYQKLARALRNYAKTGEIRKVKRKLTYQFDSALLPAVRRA
Chain of CRX (O43186 whole entry): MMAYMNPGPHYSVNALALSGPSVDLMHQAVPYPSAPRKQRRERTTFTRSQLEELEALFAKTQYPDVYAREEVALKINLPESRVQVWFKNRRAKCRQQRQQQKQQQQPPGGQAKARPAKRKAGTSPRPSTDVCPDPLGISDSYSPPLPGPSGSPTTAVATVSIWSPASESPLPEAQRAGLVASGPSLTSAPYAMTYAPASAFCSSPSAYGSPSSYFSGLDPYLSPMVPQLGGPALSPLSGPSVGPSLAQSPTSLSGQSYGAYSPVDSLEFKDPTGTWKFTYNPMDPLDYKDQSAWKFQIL
Chain of ETV1 (P50549 whole entry): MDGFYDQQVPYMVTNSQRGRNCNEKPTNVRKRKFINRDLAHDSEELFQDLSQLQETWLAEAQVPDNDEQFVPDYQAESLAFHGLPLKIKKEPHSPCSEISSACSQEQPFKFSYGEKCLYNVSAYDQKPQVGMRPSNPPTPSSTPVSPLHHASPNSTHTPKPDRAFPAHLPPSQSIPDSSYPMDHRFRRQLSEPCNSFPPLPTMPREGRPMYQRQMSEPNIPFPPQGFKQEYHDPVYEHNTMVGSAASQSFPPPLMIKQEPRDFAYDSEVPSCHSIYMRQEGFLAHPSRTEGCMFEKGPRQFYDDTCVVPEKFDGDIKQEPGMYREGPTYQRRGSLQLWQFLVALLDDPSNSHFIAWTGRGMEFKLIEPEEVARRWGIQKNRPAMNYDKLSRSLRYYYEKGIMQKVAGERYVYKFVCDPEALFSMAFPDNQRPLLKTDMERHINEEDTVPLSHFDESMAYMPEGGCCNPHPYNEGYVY
Chain of ELF4 (Q99607 whole entry): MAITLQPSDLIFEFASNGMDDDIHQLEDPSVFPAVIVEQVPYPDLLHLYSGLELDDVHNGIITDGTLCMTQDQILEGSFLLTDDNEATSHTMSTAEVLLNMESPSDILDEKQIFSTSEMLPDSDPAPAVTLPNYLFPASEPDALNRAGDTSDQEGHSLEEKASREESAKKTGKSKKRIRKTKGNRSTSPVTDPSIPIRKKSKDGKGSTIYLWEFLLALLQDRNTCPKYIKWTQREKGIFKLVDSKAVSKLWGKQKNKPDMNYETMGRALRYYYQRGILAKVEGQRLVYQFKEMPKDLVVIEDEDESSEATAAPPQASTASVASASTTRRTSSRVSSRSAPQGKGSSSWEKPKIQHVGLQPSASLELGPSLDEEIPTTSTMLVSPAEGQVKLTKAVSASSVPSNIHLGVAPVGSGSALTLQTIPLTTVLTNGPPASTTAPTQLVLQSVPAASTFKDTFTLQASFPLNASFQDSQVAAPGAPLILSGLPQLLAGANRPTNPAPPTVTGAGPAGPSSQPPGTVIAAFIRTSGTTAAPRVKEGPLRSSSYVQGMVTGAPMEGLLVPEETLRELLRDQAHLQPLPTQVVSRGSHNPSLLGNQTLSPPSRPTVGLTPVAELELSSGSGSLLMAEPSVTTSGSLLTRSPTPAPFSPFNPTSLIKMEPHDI
Chain of ETV5 (P41161 whole entry): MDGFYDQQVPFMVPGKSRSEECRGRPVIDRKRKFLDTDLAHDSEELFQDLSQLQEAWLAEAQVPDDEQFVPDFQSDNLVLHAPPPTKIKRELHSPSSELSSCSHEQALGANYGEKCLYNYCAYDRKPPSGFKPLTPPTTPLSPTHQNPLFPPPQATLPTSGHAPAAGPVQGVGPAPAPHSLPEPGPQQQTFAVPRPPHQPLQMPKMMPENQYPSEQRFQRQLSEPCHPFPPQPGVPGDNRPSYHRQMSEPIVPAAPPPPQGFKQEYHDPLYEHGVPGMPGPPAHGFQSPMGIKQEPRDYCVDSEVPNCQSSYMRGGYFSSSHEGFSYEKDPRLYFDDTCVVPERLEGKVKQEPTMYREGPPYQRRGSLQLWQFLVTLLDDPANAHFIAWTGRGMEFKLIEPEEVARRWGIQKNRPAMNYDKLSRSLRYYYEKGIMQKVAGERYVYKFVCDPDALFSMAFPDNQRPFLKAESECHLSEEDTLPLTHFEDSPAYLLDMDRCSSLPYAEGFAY
Chain of ELF1 (P32519 whole entry): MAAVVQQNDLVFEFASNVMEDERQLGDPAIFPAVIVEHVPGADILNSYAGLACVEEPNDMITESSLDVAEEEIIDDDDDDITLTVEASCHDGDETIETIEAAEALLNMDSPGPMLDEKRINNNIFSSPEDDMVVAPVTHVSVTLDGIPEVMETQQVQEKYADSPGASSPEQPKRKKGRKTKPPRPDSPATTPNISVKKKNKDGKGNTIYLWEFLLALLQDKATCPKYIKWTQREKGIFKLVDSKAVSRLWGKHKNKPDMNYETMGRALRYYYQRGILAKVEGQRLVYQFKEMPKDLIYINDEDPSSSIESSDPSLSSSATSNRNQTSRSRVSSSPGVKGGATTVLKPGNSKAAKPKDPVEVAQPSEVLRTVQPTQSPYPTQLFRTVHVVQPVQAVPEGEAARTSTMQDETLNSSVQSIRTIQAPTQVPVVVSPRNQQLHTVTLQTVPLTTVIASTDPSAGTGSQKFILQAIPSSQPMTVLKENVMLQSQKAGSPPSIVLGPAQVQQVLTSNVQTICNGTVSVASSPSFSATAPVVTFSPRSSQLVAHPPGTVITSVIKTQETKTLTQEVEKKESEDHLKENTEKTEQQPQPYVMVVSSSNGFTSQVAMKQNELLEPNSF

On to TCCCGA, for which the binding signal in the test with FLI1 is 1.39 fold enrichment (6-mer frequency, TF over GST control); with ELK1, 1.23 fold enrichment (6-mer frequency, TF over GST control); with GABPA it was 1.47 fold enrichment (6-mer frequency, TF over GST control); with ERG, 1.27 fold enrichment (6-mer frequency, TF over GST control); with ELF1, 1.31 fold enrichment (6-mer frequency, TF over GST control); with EHF, 1.36 fold enrichment (6-mer frequency, TF over GST control). The binding signal with SPI1 is 1.37 fold enrichment (6-mer frequency, TF over GST control); with SPIB it was 1.41 fold enrichment (6-mer frequency, TF over GST control); with ELK3, 1.35 fold enrichment (6-mer frequency, TF over GST control); with FEV, 1.31 fold enrichment (6-mer frequency, TF over GST control); with ETV5, 1.37 fold enrichment (6-mer frequency, TF over GST control); with HSF1 it was 2.34 fold enrichment (6-mer frequency, TF over GST control). In addition, the binding signal in the test with SPIC was 1.36 fold enrichment (6-mer frequency, TF over GST control); in the test with ELF4 it was 1.25 fold enrichment (6-mer frequency, TF over GST control); with ELK4, 1.42 fold enrichment (6-mer frequency, TF over GST control); with ELF3, 1.26 fold enrichment (6-mer frequency, TF over GST control); with CRX it was 1.59 fold enrichment (6-mer frequency, TF over GST control); in the test with ETV1 it was 1.29 fold enrichment (6-mer frequency, TF over GST control).
